Experimental data: PubChem BioAssay AID1159580 (chemical genetic matrix, 2015)
Among all 5,500 compounds or so, about 2,000 (36%) were called active. Another 18% or so got no clear call; they are omitted. Rule as the data show it: active = normalized growth mostly below about 0.91 (no sharp cut-off); inconclusive = no clear call, values can overlap the other calls; inactive = mostly above about 0.92. This is one part of the list.

Experiment: chemical genetic growth profiling, strain panel (AID 1159580);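 also: tested at 20 µM; growth read once vehicle control cultures reached saturation at 30 °C; 1 = growth at the plate median or of vehicle wells; lower values mean less growth of the strain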
Conditions: S. cerevisiae deletion strains, growth OD

Measured: normalized growth

COC(=O)c1c(-c2cc(OC)c(OC)c(OC)c2)c2ccnc(OCc3ncccn3)c2c(=O)n1Cc1ccnc(C)c1
inactive: locus YAL013W, strain DEP1, active compounds read low 1 | locus YAL040C, strain CLN3, active compounds read low 0.889 | locus YCL061C, strain MRC1 (second series), active compounds read low 1.01 | locus YDR363W, strain ESC2, active compounds read low 1.01 | locus YER002W, strain NOP16, active compounds read low 1 | locus YGR078C, strain PAC10, active compounds read low 1.01 | locus YMR263W, strain SAP30, active compounds read low 1.01 | locus YMR307W, strain GAS1, active compounds read low 1.01 | locus YNL153C, strain GIM3, active compounds read low 1.01 | locus YNL175C, strain NOP13, active compounds read low 1 | locus YNL197C, strain WHI3, active compounds read low 0.989 | locus YNL224C, strain SQS1, active compounds read low 0.993 | locus YNL322C, strain KRE1, active compounds read low 1.01 | locus YOR083W, strain WHI5 (second series), active compounds read low 0.999 | locus YPL055C, strain LGE1, active compounds read low 1.01

CC(=O)c1c(O)cc(O)cc1O
inactive: locus YAL021C, strain ccr4, active compounds read low 1.04 | locus YAL026C, strain drs2, active compounds read low 0.987 | locus YAL030W, strain snc1, active compounds read low 0.981 | locus YBL061C, strain skt5, active compounds read low 0.985 | locus YBR009C, strain hhf1, active compounds read low 1.02 | locus YBR023C, strain chs3, active compounds read low 0.995 | locus YBR171W, strain sec66, active compounds read low 0.964 | locus YBR231C, strain swc5, active compounds read low 0.947 | locus YBR279W, strain paf1, active compounds read low 0.991 | locus YCL011C, strain gbp2, active compounds read low 0.978 | locus YCL016C, strain dcc1, active compounds read low 1.03 | locus YCL061C, strain MRC1, active compounds read low 1 | locus YCL069W, strain vba3, active compounds read low 0.949 | locus YCR088W, strain abp1, active compounds read low 0.967 | locus YDL005C, strain med2, active compounds read low 0.97 | locus YDL040C, strain nat1, active compounds read low 0.973 | locus YDR001C, strain nth1, active compounds read low 0.981 | locus YDR069C, strain doa4, active compounds read low 0.937 | locus YDR137W, strain rgp1, active compounds read low 1.01 | locus YDR159W, strain sac3, active compounds read low 0.967 | locus YDR195W, strain ref2 0.914 | locus YDR297W, strain sur2, active compounds read low 0.982 | locus YDR334W, strain swr1, active compounds read low 0.96 | locus YDR335W, strain msn5, active compounds read low 0.973 | locus YDR392W, strain spt3, active compounds read low 0.952 | locus YEL003W, strain gim4, active compounds read low 0.979 | locus YEL037C, strain rad23, active compounds read low 0.974 | locus YEL061C, strain CIN8 (second series), active compounds read low 0.961 | locus YER015W, strain faa2, active compounds read low 0.988 | locus YER016W, strain bim1, active compounds read low 0.972 | locus YER111C, strain swi4, active compounds read low 0.975 | locus YER155C, strain BEM2 (second series), active compounds read low 0.969 | locus YFR010W, strain ubp6, active compounds read low 0.948 | locus YGL167C, strain pmr1, active compounds read low 0.992 | locus YGL173C, strain kem1, active compounds read low 0.993 | locus YGL227W, strain vid30, active compounds read low 0.968 | locus YGL240W, strain doc1, active compounds read low 0.981 | locus YGL253W, strain hxk2, active compounds read low 0.938 | locus YHR013C, strain ard1, active compounds read low 0.985 | locus YHR027C, strain rpn1, active compounds read low 0.997 | locus YHR030C, strain SLT2, active compounds read low 0.986 | locus YHR079C, strain IRE1, active compounds read low 0.974 | locus YHR142W, strain chs7, active compounds read low 0.988 | locus YJL092W, strain hpr5, active compounds read low 0.978 | locus YJL095W, strain BCK1 (second series), active compounds read low 0.981 | locus YJL095W, strain BCK1, active compounds read low 0.992 | locus YJL115W, strain asf1, active compounds read low 0.999 | locus YJL129C, strain trk1, active compounds read low 0.977 | locus YJL154C, strain vps35, active compounds read low 0.973 | locus YJL164C, strain tpk1, active compounds read low 1.02 | locus YJL166W, strain qcr8, active compounds read low 0.989 | locus YJL187C, strain SWE1, active compounds read low 0.99 | locus YJR066W, strain TOR1, active compounds read low 0.952 | locus YKL160W, strain elf1, active compounds read low 1.03 | locus YKR026C, strain gcn3, active compounds read low 0.948 | locus YKR091W, strain srl3, active compounds read low 0.988 | locus YLL001W, strain dnm1, active compounds read low 0.978 | locus YLL026W, active compounds read low 0.998 | locus YLL041C, strain sdh2, active compounds read low 0.983 | locus YLR027C, strain aat2, active compounds read low 0.993 | locus YLR113W, strain HOG1, active compounds read low 0.97 | locus YLR221C, strain rsa3, active compounds read low 0.955 | locus YLR258W, strain gsy2, active compounds read low 0.989 | locus YLR262C, strain YPT6 (second series), active compounds read low 1.06 | locus YLR320W, strain mms22, active compounds read low 0.978 | locus YLR342W, strain FKS1, active compounds read low 0.978 | locus YLR357W, strain rsc2, active compounds read low 0.982 | locus YLR370C, strain arc18, active compounds read low 0.961 | locus YLR384C, strain iki3, active compounds read low 0.973 | locus YML120C, strain ndi1, active compounds read low 0.998 | locus YMR058W, strain fet3, active compounds read low 0.975 | locus YMR125W, strain sto1, active compounds read low 0.958 | locus YMR129W, active compounds read low 0.978 | locus YMR205C, strain PFK2, active compounds read low 1.03 | locus YMR231W, strain pep5, active compounds read low 0.968 | locus YNL071W, strain lat1, active compounds read low 0.984 | locus YNL183C, strain NPR1, active compounds read low 0.938 | locus YNL209W, strain ssb2, active compounds read low 0.997 | locus YNL248C, strain rpa49, active compounds read low 1.01 | locus YNL322C, strain KRE1 (second series), active compounds read low 0.99 | locus YNR049C, strain mso1, active compounds read low 0.978 | locus YOR001W, strain rrp6, active compounds read low 0.922 | locus YOR070C, strain gyp1, active compounds read low 0.988 | locus YOR080W, strain dia2, active compounds read low 0.962 | locus YOR083W, strain WHI5, active compounds read low 1.03 | locus YOR106W, strain vam3, active compounds read low 1.04 | locus YOR231W, strain MKK1, active compounds read low 0.982 | locus YOR265W, strain rbl2, active compounds read low 0.976 | locus YOR270C, strain vph1, active compounds read low 1.01 | locus YOR290C, strain snf2, active compounds read low 1.03 | locus YPL051W, strain arl3, active compounds read low 0.965 | locus YPL078C, strain atp4, active compounds read low 1.03 | locus YPL106C, strain sse1, active compounds read low 0.958 | locus YPL240C, strain hsp82, active compounds read low 0.979 | locus YPL256C, strain CLN2, active compounds read low 0.973
